A selection: hits, their analogues and other compounds. The true share with any hit is near 4.1%.
ABHD5 PLIN5 PPI – blocks binding of human ABHD5 to perilipin-5 | Q00G26+Q8WTS1 | Split G. princeps luciferase complementation, luminescence, 4 h | inhibition, % at 4 µM | 0.78% of 360,000 active | AID 602281;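 active = inhibition above the mean inhibition across every tested compound plus 3 SD, cut at about 22% in these data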;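 also: 0% = DMSO only wells and the 100% control is not disclosed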
MBD2 DNA inh – MBD2-methylated oligo binding inhibition; Q9UBB5; TR-FRET, MBD2 binding to methylated oligonucleotide; inhibition, % at 4.4 µM; 0.31% of 370,000 active; in the data active = inhibition above about 13%
Target sequence (Q9UBB5 whole entry, looked up): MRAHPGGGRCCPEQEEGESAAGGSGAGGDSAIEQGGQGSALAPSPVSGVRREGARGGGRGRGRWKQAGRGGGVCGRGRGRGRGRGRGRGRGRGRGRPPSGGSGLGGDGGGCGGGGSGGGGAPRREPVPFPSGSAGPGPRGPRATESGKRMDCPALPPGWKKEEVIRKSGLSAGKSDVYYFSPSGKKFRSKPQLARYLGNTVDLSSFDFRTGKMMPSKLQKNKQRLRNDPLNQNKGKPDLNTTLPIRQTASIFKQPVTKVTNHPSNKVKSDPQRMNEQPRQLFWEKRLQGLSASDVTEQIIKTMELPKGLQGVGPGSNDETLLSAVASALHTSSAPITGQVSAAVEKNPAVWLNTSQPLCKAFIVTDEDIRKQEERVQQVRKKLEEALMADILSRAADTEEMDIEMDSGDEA
UHRF1 MBD2 ctr – blocks human UHRF1 binding to methylated DNA | Q96T88 | UHRF1 binding to methylated oligo, TR-FRET | inhibition, % at 4.4 µM | 0.75% of 370,000 active | AID 687016; in the data active = inhibition above about 21%;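 also: UHRF1 SRA domain binding a hemimethylated CpG hairpin DNA probe; 0% = median of test compound wells and 100% = reference inhibitor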
rCAG binder – binds r(CAG) RNA repeats | r(CAG) RNA repeat, TO-PRO-1 dye displacement fluorescence | inhibition, % at 3 µM | 1.3% of 370,000 active | AID 651821;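 active = inhibition above the plate cutoff, the mean of all test compounds on that plate plus 3 SD, cut at about 35% in these data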;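 also: 0% = DMSO alone and 100% = 100 µM mitoxantrone as full dye displacement; higher means more dye released from RNA so lower well fluorescence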
PRMT1 FP inh – blocks human protein arginine methyltransferase 1. Q99873. recombinant PRMT1, activity-based probe fluorescence polarization. inhibition, % at 2.79 µM. 1.3% of 370,000 active;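 active = inhibition above about 21% made by adding two undisclosed values, limit read from the data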
LEDGF integ inh – blocks HIV-1 LEDGF/p75-dependent DNA integration; TR-FRET IN-LEDGF/p75 DNA integration, Eu/Cy5; inhibition, % at 3.7 µM; 0.64% of 370,000 active;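 active = inhibition above the screen-wide mean plus 3 SD, cut at about 13% in these data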;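 also: signal is the Cy5 over europium emission ratio at 671 and 618 nm; 0% = plate median of compound wells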
* = called active by the depositor; . = no result given; ! = not confirmed by another sample.

SMILES	ABHD5 PLIN5 PPI	MBD2 DNA inh	UHRF1 MBD2 ctr	rCAG binder	PRMT1 FP inh	LEDGF integ inh
CCOc1ccc(CCNC(=O)/C=C/c2ccco2)cc1OCC	8.8	2.3	0.8	0.6	13.7	-3.4
Cc1c(OCC(=O)NC(Cc2ccc(Cl)cc2)C(=O)O)ccc2c1oc(=O)c1ccccc12 (configuration not stated)	-4.3	-3.2	-2.4	13.1	0.0	1.2
O=C(COC(=O)c1ccc([N+](=O)[O-])o1)Nc1nc2ccccc2s1	-5.3	-0.7	28.6*	6.4	4.8	0.6
CC(C)/C=C1\CCc2c([nH]c3ccccc23)C1=O	-0.6	-5.8	-3.4	1.6	-4.0	-3.1
COc1ccc([C@@]23CCN=C2c2[nH]c4ccccc4c2CCN3)c(N)c1	.	1.9	-0.2	.	4.8	-4.8
COc1ccc(C2COc3cc(O)ccc3C2)c(OC)c1O (configuration not stated)	-0.3	2.7	0.5	-0.1	3.7	-2.7
Cc1ccc(C(C(=O)NC2CCCCC2)N(CCC(C)C)C(=O)CNC(=O)c2ccco2)o1 (configuration not stated)	0.8	7.5	20.9*	-10.6	2.6	3.5
CCC(C)(C)c1ccc(Oc2ccc(N)cc2)cc1	-7.0	-0.1	-1.4	-4.0	7.8	-4.5
CCN(c1ccccc1)S(=O)(=O)c1ccc(C(=O)Nc2ccncc2)cc1	1.6	-1.0	-1.3	-1.1	-6.9	-1.0
CCOc1ccc(N=Cc2ccccc2O)cc1	-2.4	-1.7	-0.7	3.4	3.7	-2.6
COc1ccc(CCNC(=O)/C=C/c2ccco2)cc1OC	14.3	-0.8	-1.1	4.6	22.6*	4.7
CC(C)Cc1nnc(NC(=O)CCS(=O)(=O)c2ccc(Cl)cc2)s1	0.3	10.6	24.3*	-1.4	4.6	4.2
N/C(=N\OC(=O)/C=C/c1ccc(Br)cc1)c1ccccn1	-1.5	3.0	22.9*	-2.1	2.5	1.4
COC(=O)C1SCC2C(=O)N(Cc3ccc(F)cc3)CC(=O)N21 (configuration not stated)	-2.9	4.2	21.5*	-4.9	0.9	-2.3
COC(=O)C12C=C3CC(C)=C3C(=O)N1Cc1[nH]c3ccccc3c1C2 (configuration not stated)	.	-4.2	-5.3	5.0	20.1	3.9
O=C(O)/C=C\C(=O)Nc1ccccc1C(=O)N1CCN(c2ccc(Cl)cc2)CC1	-0.1	1.6	-0.6	-1.6	23.9*	0.1
COC(=O)[C@]12C[C@H](CC(=O)NCc3ccccc3)C(=O)N(Cc3ccccc3)C1=C[C@H](C1CCCC1)O[C@@H]2C	.	2.9	-3.1	3.0	5.2	-2.6
C[C@@H]1CC=C[C@H]2[C@H]1C(=O)N(Cc1ccccc1)[C@H]2c1ccoc1	-0.4	-3.7	-1.2	1.5	-0.2	5.0
O=[N+]([O-])c1ccc(CSc2nnc(-c3cccc(Cl)c3)n2Cc2ccco2)cc1	.	0.4	-3.6	6.4	2.9	-0.1
CN(C)c1ccc(C(=O)NC2CCCCN(Cc3cccc(Cl)c3)C2=O)cc1 (configuration not stated)	.	-0.6	-0.3	0.4	3.3	-5.6
COc1ccccc1N1CCN(C(=O)C2CCCN(S(=O)(=O)c3ccc4c(c3)oc(=O)n4C)C2)CC1 (configuration not stated)	-1.7	7.2	24.4*	-3.0	3.2	-3.4
C/C(CC(=O)Nc1ccc(Cl)c(C(F)(F)F)c1)=N\NC(=O)c1cc2ccccc2cc1O	-6.7	1.6	-4.3	50.7*	2.7	-1.9
COc1ccc(C(=O)CSc2nnc(-c3cccs3)o2)cc1OC	.	6.4	12.6	-2.0	0.6	-0.3
Cc1cc2c(SCc3ccccc3Cl)nc(N)nc2nc1C	6.5	-2.0	-5.0	23.8	23.8*	0.2
Cc1nn(-c2ccccc2)c2sc(C(=O)N3CCN(Cc4ccc(F)cc4)CC3)cc12	.	5.5	0.4	4.6	4.1	-1.3
CC(C)(C)c1ccc(C(=O)NCc2nnc(SCC(=O)NC3CCCCC3)o2)cc1	-5.4	3.2	7.0	-6.3	21.3*	-0.7
COc1ccc(/C=C(\C#N)C(=O)Nc2cccc3ncccc23)cc1OC	4.6	-7.9	-7.5	4.1	2.9	2.3

From PubChem
